# The supplement of paper PMC9262897, “Low-cost anti-mycobacterial drug discovery using engineered E. coli” (Nature Communications, 2022)
# Counter-ions that a name gives are not always drawn. ± gives the standard deviation of the averaged measurements.
# System: E. coli TESEC Mtb DapB
# Test: growth (OD600 after 10 h); higher = more growth (less inhibition)
# Settings: arabinose induction (level): Low; compound 0.1 mM; raw OD600 reference: median of DMSO wells 0.227, cell-free background 0.041
# Experimental: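 TESEC E. coli strains in which the native enzyme is deleted and replaced by arabinose-inducible Mtb Asd, DapB, CysH or TrpD, each grown in its selective medium. Strains were screened against the Prestwick library at 0.1 mM and 1% DMSO in 384-well format at low and high arabinose induction. Growth is read as OD600 after 10 h in triplicate.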
row,Structure (SMILES),growth
1,CCN1CCCC1CNC(=O)c1cc(S(N)(=O)=O)ccc1OC (stereo not drawn) [Sulpiride],0.253 ± 0.024
2,COc1ncnc(NS(=O)(=O)c2ccc(N)cc2)c1OC [Sulfadoxine],0.237 ± 0.0097
3,C[C@@H]1C[C@H]2[C@@H]3C[C@H](F)C4=CC(=O)C=C[C@]4(C)[C@@]3(Cl)[C@@H](O)C[C@]2(C)[C@H]1C(=O)COC(=O)C(C)(C)C [Clocortolone pivalate],0.254 ± 0.0078

# System: E. coli TESEC Alr+ wild-type control
# Test: as above
# Settings: compound 0.1 mM; raw OD600 reference: median of DMSO wells 0.49, cell-free background 0.052
# Experimental: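 TESEC Mtb Alr E. coli (ΔaraC ΔtolC ΔentC Δalr ΔdadX, arabinose-inducible Mtb Alr) or the Alr+ wild-type control strain, grown in defined M9-fructose medium without D-alanine in 96-well plates with Prestwick library compounds at 0.1 mM and 1% DMSO. Low Alr induction is 0.1 µM arabinose and high induction is 10 mM arabinose.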
row,Structure (SMILES),growth
1,O=C1OC(CN2CCOCC2)CN1/N=C/c1ccc([N+](=O)[O-])o1 (stereo not drawn) [Furaltadone hydrochloride],0.05647 ± 0.00045
2,CN(C)CCCN1c2ccccc2CCc2ccccc21 [Imipramine hydrochloride],0.452 ± 0.015
3,CCOC(=O)O[C@]1(C(=O)OCCl)CC[C@H]2[C@@H]3CCC4=CC(=O)C=C[C@]4(C)[C@H]3[C@@H](O)C[C@@]21C [Loteprednol etabonate],0.473 ± 0.12
4,CCCNC(C)C(=O)Nc1ccccc1C (stereo not drawn) [Prilocaine hydrochloride],0.493 ± 0.068
5,NS(=O)(=O)c1cc2c(cc1Cl)NCNS2(=O)=O [Hydrochlorothiazide],0.448 ± 0.062
6,Cc1cc2c(s1)Nc1ccccc1N=C2N1CCN(C)CC1 [Olanzapine],0.502 ± 0.029
7,Nc1ccc(C(=O)O)c(O)c1 [4-aminosalicylic acid],0.545 ± 0.044
8,CC(=O)Oc1ccc(C(c2ccc(OC(C)=O)cc2)c2ccccn2)cc1 [Bisacodyl],0.5 ± 0.016
9,"CN(Cc1cnc2nc(N)nc(N)c2n1)c1ccc(C(=O)N[C@@H](CCC(=O)O)C(=O)O)cc1 (racemic) [Amethopterin (R,S)]",0.0999 ± 0.0032
10,CC(C(=O)O)c1ccc(C(=O)c2ccccc2)s1 (stereo not drawn) [Tiaprofenic acid],0.502 ± 0.059
11,Nc1c2ccccc2nc2ccccc12 [Aminacrine],0.0507 ± 0.00067
12,CCCC(CCC)C(=O)O [Valproic acid],0.478 ± 0.035
13,Cc1[nH]cnc1CN1CCc2c(c3ccccc3n2C)C1=O [Alosetron hydrochloride],0.563 ± 0.075
14,CN(C)c1nc(N(C)C)nc(N(C)C)n1 [Altretamine],0.618 ± 0.023
15,Cc1nnc(NS(=O)(=O)c2ccc(N)cc2)s1 [Sulfamethizole],0.462 ± 0.018
16,CCC1=C(C)CN(C(=O)NCCc2ccc(S(=O)(=O)NC(=O)N[C@H]3CC[C@H](C)CC3)cc2)C1=O [Glimepiride],0.434 ± 0.034
17,CC1CC(OC(=O)c2ccccc2O)CC(C)(C)C1 (stereo not drawn) [Homosalate],0.543 ± 0.057
18,CCCN(CCC)C(=O)C(CCC(=O)O)NC(=O)c1ccccc1 (stereo not drawn) [Proglumide],0.477 ± 0.079
19,NCCc1ccc(O)c(O)c1 [Dopamine hydrochloride],0.624 ± 0.051
20,OCCN1CCN(CCCN2c3ccccc3Sc3ccc(Cl)cc32)CC1 [Perphenazine],0.0523 ± 0.0019

row,Structure (SMILES),growth
1,CCN(CC)CCOC(=O)C1(C2CCCCC2)CCCCC1 [Dicyclomine hydrochloride],0.46 ± 0.008
2,Cc1cc(-c2ccccc2)nnc1NCCN1CCOCC1 [Minaprine dihydrochloride],0.498 ± 0.045
3,CCC1(C)CC(=O)NC1=O (stereo not drawn) [Ethosuximide],0.436 ± 0.043
4,COc1nc(C)nc(Cl)c1NC1=NCCN1 [Moxonidine],0.567 ± 0.019
5,COC(=O)Nc1nc2cc(C(=O)c3cccs3)ccc2[nH]1 [Nocodazole],0.465 ± 0.044
6,CCN(CC)C(=O)/C(C#N)=C/c1cc(O)c(O)c([N+](=O)[O-])c1 [Entacapone],0.144 ± 0.02
7,CCN(CC)CCOC(=O)C(c1ccccc1)C1CCCCC1 (stereo not drawn) [Drofenine hydrochloride],0.428 ± 0.026
8,Cc1c(Cl)cccc1Nc1ncccc1C(=O)O [Clonixin Lysinate],0.334 ± 0.0083
9,Cn1cnc2c1c(=O)[nH]c(=O)n2C [Theobromine],0.461 ± 0.015
10,COc1cc(N)c(Cl)cc1C(=O)NC1CCN(Cc2ccccc2)CC1 [Clebopride maleate],0.474 ± 0.027
11,CCN1CCN(c2cc3c(cc2F)c(=O)c(C(=O)O)cn3C2CC2)CC1 [Enrofloxacin],0.0543 ± 0.0025
12,Nc1ccn([C@H]2CC[C@@H](CO)O2)c(=O)n1 [Zalcitabine],0.4783 ± 0.0003
13,COCCOC(=O)C1=C(C)NC(C)=C(C(=O)OC(C)C)C1c1cccc([N+](=O)[O-])c1 (stereo not drawn) [Nimodipine],0.325 ± 0.004
14,C[C@H]1O[C@@H](O[C@H]2[C@@H](O)C[C@H](O[C@H]3[C@@H](O)C[C@H](O[C@H]4CC[C@@]5(C)[C@H](CC[C@@H]6[C@@H]5C[C@@H](O)[C@]5(C)[C@@H](C7=CC(=O)OC7)CC[C@]65O)C4)O[C@@H]3C)O[C@@H]2C)C[C@H](O)[C@@H]1O [Digoxin],0.617 ± 0.038
15,COc1cccc2c1C(=O)c1c(O)c3c(c(O)c1C2=O)C[C@@](O)(C(C)=O)C[C@@H]3O[C@H]1C[C@H](N)[C@H](O)[C@H](C)O1 [Daunorubicin hydrochloride],0.053 ± 0.00055
16,O=C(CCNNC(=O)c1ccncc1)NCc1ccccc1 [Nialamide],0.516 ± 0.07
17,CC(=O)S[C@@H]1CC2=CC(=O)CC[C@]2(C)[C@H]2CC[C@@]3(C)[C@@H](CC[C@@]34CCC(=O)O4)[C@H]12 [Spironolactone],0.331 ± 0.022
18,CCN1CCCC1CNC(=O)c1cc(S(N)(=O)=O)ccc1OC (stereo not drawn) [Sulpiride],0.525 ± 0.011
19,COc1ncnc(NS(=O)(=O)c2ccc(N)cc2)c1OC [Sulfadoxine],0.594 ± 0.022
20,C[C@@H]1C[C@H]2[C@@H]3C[C@H](F)C4=CC(=O)C=C[C@]4(C)[C@@]3(Cl)[C@@H](O)C[C@]2(C)[C@H]1C(=O)COC(=O)C(C)(C)C [Clocortolone pivalate],0.477 ± 0.013
